PubChem BioAssay AID540336 (Broad Institute, 2011)
Screen size: about 330,000 compounds; about 520 (0.16%) were called active.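 The calls were made as follows: active = inhibition of at least 50% in every replicate; inconclusive = best replicate reaches 50% inhibition but some replicates fall short; inactive = the rest.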 Shown is part of a subset that was picked to be rich in actives.

Target: Histone acetyltransferase RTT109 (Candida albicans (strain SC5314 / ATCC MYA-2876)) (UniProt Q5AAJ8)
Test: inhibitors of C. albicans Rtt109/Vps75 HAT, primary screen, biochemical, ThioGlo CoA-SH fluorescence, plate reader (AID 540336)
Details: purified Rtt109/Vps75, ThioGlo CoA-SH fluorescence, 4 h; at 34.9 µM; hits give high values

Histone acetyltransferase RTT109 (Candida albicans (strain SC5314 / ATCC MYA-2876)), sequence (Q5AAJ8 whole entry, looked up): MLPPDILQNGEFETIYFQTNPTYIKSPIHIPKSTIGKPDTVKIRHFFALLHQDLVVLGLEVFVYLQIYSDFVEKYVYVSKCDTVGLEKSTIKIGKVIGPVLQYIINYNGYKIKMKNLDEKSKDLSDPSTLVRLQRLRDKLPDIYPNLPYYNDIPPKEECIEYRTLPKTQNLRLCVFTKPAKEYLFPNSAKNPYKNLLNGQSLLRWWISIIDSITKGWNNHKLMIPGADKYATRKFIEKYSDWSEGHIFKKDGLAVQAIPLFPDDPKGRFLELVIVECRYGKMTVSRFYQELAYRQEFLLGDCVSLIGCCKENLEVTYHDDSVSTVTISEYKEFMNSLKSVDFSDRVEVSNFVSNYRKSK

inhibition, active:
O=C(c1cccnc1)N(c1cc2sc(=O)oc2c2ccccc12)S(=O)(=O)c1ccccc1 101%
CSc1ccc(NC(=O)/C=C/C(=O)O)cc1 63.6%
CCn1c(SCC(=O)Nc2ccc(Br)cc2)nc2sc3c(c2c1=O)CCN(C)C3 51.8%
Oc1c(C(c2ccccn2)N2CCOCC2)ccc2cccnc12 (configuration not stated) 51.7%
C[N+]1(CC(O)COc2ccccc2)CCN(C(=O)c2ccc([N+](=O)[O-])cc2)CC1 (configuration not stated) 52.5%

inhibition, inactive:
CCCCN1CC(CO)Oc2cccc(F)c2S1(=O)=O (configuration not stated) -0.514%
COc1ccc(CNCCCn2cnc3c(OCc4ccccc4)ncnc32)cc1 -0.493%
O=C(Nc1ccccc1Cl)O/N=C(/c1ccccc1)c1ccccn1 -0.825%
CC(=NNC(=S)N1CCCCCC1)c1ccccn1 16.2%
Cc1c[n+]([O-])ccc1[N+](=O)[O-] -8.76%
Cc1cc(C)c2c(NC(=O)C3CC3)nn(C)c2n1 -4.52%
C=CCNC(=O)C12CC3CC(C1)CC(C(=O)NCC=C)(C3)C2 -14.4%
Nc1cc2c(cc1Br)-c1ccc(F)cc1C2=O -11.8%
COc1ccc(CCNC(=O)COC(=O)c2cnc(Cl)c(Cl)c2)cc1 9.18%
CCOc1ccc(-n2c(SCC(=O)Nc3ccc(OC)cc3)nc3sc4c(c3c2=O)CCN(C)C4)cc1 11.2%
CC(C)C(=O)Nc1c2c(nn1-c1ccccc1)CSC2 2.65%
O=C1CC(c2ccccc2)C(c2ccccc2)=NN1 (configuration not stated) 6.56%
COc1ccc(CCNC(=O)c2ccc(NC(=O)CC3SC(N4CCCCC4)=NC3=O)cc2)cc1OC (configuration not stated) 9.04%
CCCCNC1(C#N)CCN(Cc2ccccc2)CC1 0.637%
O=C(O)c1ccc(NN=CC2=C(N3CCOCC3)/C(=C/c3ccccc3)CC2)cc1 -15.5%
CCOc1cc(C=NNC(=O)CCCC(=O)NN=Cc2ccc(O)c(OCC)c2)ccc1O 3.06%
CC(C)(C)c1nnc2sc(SCC(O)=C(C#N)c3nc4ccccc4[nH]3)nn2c1=O -1.69%
CC1(C)N=C(N)NC(Nc2ccc(Cl)cc2)=N1 -1.08%
CCOC(=O)CCC(NC(=O)c1ccc(CNc2nc3cc(C(F)(F)F)ccc3nc2C(=O)OCC)cc1)C(=O)OCC (configuration not stated) 9.24%
Cc1c(CCOC(=O)c2cc([N+](=O)[O-])ccc2Cl)sc[n+]1CCCCS(=O)(=O)[O-] 12.5%
CC12CCCCC1=CC(=O)CC2 (configuration not stated) -10.3%
OCCN1CCN(CCO)C1=S -2.55%
